PubChem BioAssay (NCATS)
Results filed as inconclusive are left out. Entries that show only a call come without a potency. Activity calls are given as the source filed them. The call rests on the fitted dose curve; in most records, active means well fitted cell-killing curve with a large enough effect; inconclusive means small, poorly fitted or top-dose-only effect, or effect the other way; inactive means flat fitted curve, though single readings scatter.

Experiment: qHTS assay for cell viability of the p53RE-bla HCT-116 cell line (AID 743292); further: nearly all actives have a fitted effect of over 55% in size
Settings: p53RE-bla HCT-116 viability, ATP luminescence, 16 h; series mostly up to 95 µM
Description: U.S. Tox21 Program National Center for Advancing Translational Sciences [NCATS] NIH Chemical Genomics Center [NCGC] U.S. Environmental Protection Agency [EPA] National Institutes of Environmental Health Sciences [NIEHS] National Toxicology Program [NTP] U.S. Food and Drug Administration [FDA] Tox21 Assay Overview: The CellTiter-Glo Luminescent Cell Viability Assay (Promega, Madison, WI) is a homogeneous method to determine the number of viable cells in culture based on quantitation of the ATP present, which signals the presence of metabolically active cells. This cell viability assay was used to screen environmental chemicals in the CellSensor p53RE-bla HCT-116 cell line (Invitrogen).
Tox21 Assay Protocol Summary: Cell viability after compound treatment was measured using a luciferase-coupled ATP quantitation assay (CellTiter-Glo viability assay, Promega, Madison, WI) in CellSensor p53RE-bla HCT-116 cell line (Invitrogen). Total intracellular ATP content corresponds to the number of metabolically competent cells after compound treatment. The cells were dispensed at 4,000 cells/5 uL/well in 1,536-well white/solid bottom assay plates using a Flying Reagent Dispenser (Aurora Discovery, San Diego, CA). The cells were incubated for 5 h at 37 C, followed by the addition of 23 nL of compounds dissolved in DMSO, positive controls or DMSO only using a pintool work station (Kalypsys, San Diego, CA). The assay plates were incubated for 16 h at 37 C, followed by the addition of 5 uL/well of CellTiter-Glo reagent. After 30 min incubation at room temperature, the luminescence intensity of the plates was measured using a ViewLux plate reader (PerkinElmer, Shelton, CT).

Row | SMILES | Potency
1 | O=C(O)c1ccccc1C(c1ccc(O)cc1)c1ccc(O)cc1 | inactive
2 | Nc1ccc(S(=O)(=O)O)cc1 | inactive
3 | ClCCCl | inactive
4 | COc1cc(/C=C/c2ccccc2)oc(=O)c1 | inactive
5 | COCC(=O)O | inactive
6 | O=C(O)CC(C(=O)O)C(CC(=O)O)C(=O)O (stereo not given) | inactive
7 | CCO | inactive
8 | O=C(O)CCCCCCCCC(=O)O | inactive
9 | C=CCOC(=O)c1ccccc1C(=O)OCC=C | inactive
10 | Nc1ccc(Cl)cc1Cl | inactive
11 | O[C@@H]([C@H](O)[C@@H](O)CBr)[C@@H](O)CBr | inactive
12 | O=C(O)c1ccc(O)cc1O | inactive
13 | CCCCC(CC)CN (stereo not given) | inactive
14 | COc1ccc(/C=C/c2cc(OC)cc(=O)o2)cc1 | inactive
15 | Cc1ccc([N+](=O)[O-])c(C)c1 | inactive
16 | COc1c2ccoc2cc2oc(=O)ccc12 | inactive
17 | C=CC(C)(CCC=C(C)C)OC(C)=O (stereo not given) | inactive
18 | O=C1c2ccccc2C(=O)C1c1ccc2ccccc2n1 | inactive
19 | c1ccccc1 | inactive
20 | CC(=O)OC/C=C(\C)CCC=C(C)C | inactive

Row | SMILES | Potency
21 | CC1(C)CC(N=C=O)CC(C)(CN=C=O)C1 (stereo not given) | inactive
22 | Clc1cc(Cl)c(Cl)c(Cl)c1Cl | inactive
23 | OCCNCCO | inactive
24 | COC(=O)CCCCC(=O)OC | inactive
25 | C=C(C)C1CC=C(C)C(O)C1 (stereo not given) | inactive
26 | CCCCCCCCCCCC(=O)O | inactive
27 | c1ccc2c(c1)[nH]c1ccccc12 | inactive
28 | O=NO | inactive
29 | CC1(C)S[C@@H]2[C@H](NC(=O)COc3ccccc3)C(=O)N2[C@H]1C(=O)O | inactive
30 | Cc1ccc([N+](=O)[O-])cc1N | inactive
31 | CCCCCCCCOC(=O)c1cc(O)c(O)c(O)c1 | inactive
32 | CCCCCCCCCCCCCC(=O)O | inactive
33 | Cc1cccc([N+](=O)[O-])c1C | inactive
34 | Cc1c(N=C=O)cccc1N=C=O | inactive
35 | CCC(O)OC(O)CC (stereo not given) | inactive
36 | COc1ccc2nc(N)sc2c1 | inactive
37 | C=CC(=C)CCC=C(C)C | inactive
38 | O=[N+]([O-])c1cccc(Cl)c1Cl | inactive
39 | Cc1ccc(N)c([N+](=O)[O-])c1 | inactive
40 | c1ccc2scnc2c1 | inactive
